Assays:
[1] = target: Protein kinase C eta type (Homo sapiens) (UniProt P24723); settings: at 1 µM
[2] = target: Protein kinase C eta type (Homo sapiens) (UniProt P24723); settings: at 10 µM
[3] = target: Protein kinase C theta type (Homo sapiens) (UniProt Q04759); settings: at 1 µM
[4] = target: Protein kinase C theta type (Homo sapiens) (UniProt Q04759); settings: at 10 µM
[5] = target: T1, Protein kinase C iota type (Homo sapiens) (UniProt P41743); settings: at 1 µM
T1 sequence (whole entry): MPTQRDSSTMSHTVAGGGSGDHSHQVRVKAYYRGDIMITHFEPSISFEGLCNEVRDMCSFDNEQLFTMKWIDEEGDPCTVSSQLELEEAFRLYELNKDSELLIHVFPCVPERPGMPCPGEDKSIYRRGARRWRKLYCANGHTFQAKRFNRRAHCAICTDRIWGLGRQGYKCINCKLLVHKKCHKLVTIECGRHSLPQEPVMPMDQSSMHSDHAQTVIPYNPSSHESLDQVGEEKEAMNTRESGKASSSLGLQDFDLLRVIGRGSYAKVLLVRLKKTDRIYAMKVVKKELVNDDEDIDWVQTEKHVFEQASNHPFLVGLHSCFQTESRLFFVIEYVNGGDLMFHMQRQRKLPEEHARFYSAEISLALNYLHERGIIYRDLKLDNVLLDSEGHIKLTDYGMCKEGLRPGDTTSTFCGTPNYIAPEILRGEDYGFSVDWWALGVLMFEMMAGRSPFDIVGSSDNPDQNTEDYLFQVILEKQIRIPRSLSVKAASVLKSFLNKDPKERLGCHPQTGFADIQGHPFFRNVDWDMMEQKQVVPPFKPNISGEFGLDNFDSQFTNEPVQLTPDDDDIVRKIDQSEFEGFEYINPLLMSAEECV

[6] = target: T1, Protein kinase C iota type (Homo sapiens); settings: at 10 µM
[7] = target: T2, Serine/threonine-protein kinase D1 (Homo sapiens) (UniProt Q15139); settings: at 1 µM
T2 sequence (whole entry): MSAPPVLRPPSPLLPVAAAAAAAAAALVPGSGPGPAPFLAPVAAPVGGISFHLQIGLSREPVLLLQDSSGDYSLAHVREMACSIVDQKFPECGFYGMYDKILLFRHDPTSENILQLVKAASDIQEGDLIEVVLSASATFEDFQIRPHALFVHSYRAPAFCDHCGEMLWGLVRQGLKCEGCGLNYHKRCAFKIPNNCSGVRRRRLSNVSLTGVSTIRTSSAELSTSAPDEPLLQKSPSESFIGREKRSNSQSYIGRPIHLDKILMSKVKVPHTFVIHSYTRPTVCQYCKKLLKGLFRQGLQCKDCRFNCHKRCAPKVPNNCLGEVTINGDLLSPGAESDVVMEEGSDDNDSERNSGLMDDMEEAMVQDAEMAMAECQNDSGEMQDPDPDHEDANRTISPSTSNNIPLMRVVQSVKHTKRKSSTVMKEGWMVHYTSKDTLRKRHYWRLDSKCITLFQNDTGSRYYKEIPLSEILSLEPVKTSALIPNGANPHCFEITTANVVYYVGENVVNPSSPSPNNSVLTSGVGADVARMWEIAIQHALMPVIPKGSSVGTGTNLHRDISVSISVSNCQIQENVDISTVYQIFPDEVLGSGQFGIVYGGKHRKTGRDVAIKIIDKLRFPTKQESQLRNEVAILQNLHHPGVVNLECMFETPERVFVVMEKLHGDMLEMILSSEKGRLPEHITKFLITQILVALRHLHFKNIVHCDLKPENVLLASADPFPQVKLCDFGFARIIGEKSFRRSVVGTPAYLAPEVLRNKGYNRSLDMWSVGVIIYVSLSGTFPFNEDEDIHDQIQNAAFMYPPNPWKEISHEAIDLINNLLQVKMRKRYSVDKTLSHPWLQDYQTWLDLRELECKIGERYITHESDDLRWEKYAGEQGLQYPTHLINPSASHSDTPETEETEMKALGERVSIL

[8] = target: T2, Serine/threonine-protein kinase D1 (Homo sapiens); settings: at 10 µM
[9] = target: T3, Serine/threonine-protein kinase D2 (Homo sapiens) (UniProt Q9BZL6); settings: at 1 µM
T3 sequence (whole entry): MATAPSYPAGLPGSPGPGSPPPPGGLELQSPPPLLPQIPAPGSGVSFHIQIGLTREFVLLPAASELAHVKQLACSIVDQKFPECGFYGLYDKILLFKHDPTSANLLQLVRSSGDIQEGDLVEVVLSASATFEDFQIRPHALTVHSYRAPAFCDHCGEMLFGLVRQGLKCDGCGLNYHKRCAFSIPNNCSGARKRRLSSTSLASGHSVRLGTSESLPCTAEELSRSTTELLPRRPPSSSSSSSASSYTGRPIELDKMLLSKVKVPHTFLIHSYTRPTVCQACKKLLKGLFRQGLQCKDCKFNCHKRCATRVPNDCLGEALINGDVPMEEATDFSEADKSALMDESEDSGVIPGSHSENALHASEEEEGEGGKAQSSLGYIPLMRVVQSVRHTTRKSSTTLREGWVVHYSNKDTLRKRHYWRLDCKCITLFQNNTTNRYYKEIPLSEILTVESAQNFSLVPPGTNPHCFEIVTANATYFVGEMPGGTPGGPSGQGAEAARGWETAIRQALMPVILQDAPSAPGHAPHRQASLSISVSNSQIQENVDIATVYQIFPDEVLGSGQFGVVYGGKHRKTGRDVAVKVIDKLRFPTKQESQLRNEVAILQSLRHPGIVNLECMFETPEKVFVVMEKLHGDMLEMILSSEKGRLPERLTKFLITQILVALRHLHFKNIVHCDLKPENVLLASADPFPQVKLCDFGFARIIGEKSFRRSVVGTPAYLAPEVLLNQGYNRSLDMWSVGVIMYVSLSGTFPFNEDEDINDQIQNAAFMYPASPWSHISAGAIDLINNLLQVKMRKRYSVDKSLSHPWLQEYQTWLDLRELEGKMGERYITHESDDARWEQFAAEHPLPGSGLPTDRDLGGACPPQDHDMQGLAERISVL

[10] = target: T3, Serine/threonine-protein kinase D2 (Homo sapiens); settings: at 10 µM
[11] = target: T4, cGMP-dependent protein kinase 1 (Homo sapiens) (UniProt Q13976); settings: at 1 µM
T4 sequence (whole entry): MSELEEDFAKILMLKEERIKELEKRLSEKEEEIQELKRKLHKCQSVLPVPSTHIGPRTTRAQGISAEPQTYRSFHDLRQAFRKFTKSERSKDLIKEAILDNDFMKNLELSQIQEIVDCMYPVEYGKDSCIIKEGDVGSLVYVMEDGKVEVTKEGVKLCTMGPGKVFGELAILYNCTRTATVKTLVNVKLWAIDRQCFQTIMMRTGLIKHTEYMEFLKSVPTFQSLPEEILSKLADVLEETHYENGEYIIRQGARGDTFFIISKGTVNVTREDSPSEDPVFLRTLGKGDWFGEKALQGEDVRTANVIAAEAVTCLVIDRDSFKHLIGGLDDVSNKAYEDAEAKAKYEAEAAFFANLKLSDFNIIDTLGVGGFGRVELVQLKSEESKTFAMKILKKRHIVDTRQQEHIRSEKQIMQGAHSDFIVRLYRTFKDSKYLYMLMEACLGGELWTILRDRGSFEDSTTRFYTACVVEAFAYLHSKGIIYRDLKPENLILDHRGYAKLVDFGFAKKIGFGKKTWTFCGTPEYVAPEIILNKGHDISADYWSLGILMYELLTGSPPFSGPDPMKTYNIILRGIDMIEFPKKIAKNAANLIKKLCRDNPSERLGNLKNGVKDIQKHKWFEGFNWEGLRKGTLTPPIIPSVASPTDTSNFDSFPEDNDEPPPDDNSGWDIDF

[12] = target: T4, cGMP-dependent protein kinase 1 (Homo sapiens); settings: at 10 µM
[13] = target: T4, cGMP-dependent protein kinase 1 (Homo sapiens); settings: at 1 µM; remark: listed apart in the source
[14] = target: T4, cGMP-dependent protein kinase 1 (Homo sapiens); settings: at 10 µM; remark: listed apart in the source
[15] = target: T5, MAP kinase-activated protein kinase 5 (Homo sapiens) (UniProt Q8IW41); settings: at 1 µM
T5 sequence (whole entry): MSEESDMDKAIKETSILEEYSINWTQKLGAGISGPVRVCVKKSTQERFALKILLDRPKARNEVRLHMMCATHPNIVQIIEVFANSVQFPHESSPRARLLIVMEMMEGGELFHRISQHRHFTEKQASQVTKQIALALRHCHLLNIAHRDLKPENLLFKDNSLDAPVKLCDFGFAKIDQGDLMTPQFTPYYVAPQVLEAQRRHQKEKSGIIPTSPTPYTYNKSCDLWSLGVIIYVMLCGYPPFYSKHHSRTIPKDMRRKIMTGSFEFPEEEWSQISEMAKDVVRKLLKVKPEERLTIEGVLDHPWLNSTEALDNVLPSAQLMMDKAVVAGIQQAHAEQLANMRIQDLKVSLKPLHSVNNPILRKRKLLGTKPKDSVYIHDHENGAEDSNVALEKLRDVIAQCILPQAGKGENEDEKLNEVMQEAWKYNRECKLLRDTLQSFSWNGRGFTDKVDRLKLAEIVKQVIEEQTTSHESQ

[16] = target: T5, MAP kinase-activated protein kinase 5 (Homo sapiens); settings: at 10 µM
[17] = target: Serine/threonine-protein kinase N2 (Homo sapiens) (UniProt Q16513); settings: at 1 µM
Sequence of Serine/threonine-protein kinase N2 (Homo sapiens) (Q16513 whole entry, looked up): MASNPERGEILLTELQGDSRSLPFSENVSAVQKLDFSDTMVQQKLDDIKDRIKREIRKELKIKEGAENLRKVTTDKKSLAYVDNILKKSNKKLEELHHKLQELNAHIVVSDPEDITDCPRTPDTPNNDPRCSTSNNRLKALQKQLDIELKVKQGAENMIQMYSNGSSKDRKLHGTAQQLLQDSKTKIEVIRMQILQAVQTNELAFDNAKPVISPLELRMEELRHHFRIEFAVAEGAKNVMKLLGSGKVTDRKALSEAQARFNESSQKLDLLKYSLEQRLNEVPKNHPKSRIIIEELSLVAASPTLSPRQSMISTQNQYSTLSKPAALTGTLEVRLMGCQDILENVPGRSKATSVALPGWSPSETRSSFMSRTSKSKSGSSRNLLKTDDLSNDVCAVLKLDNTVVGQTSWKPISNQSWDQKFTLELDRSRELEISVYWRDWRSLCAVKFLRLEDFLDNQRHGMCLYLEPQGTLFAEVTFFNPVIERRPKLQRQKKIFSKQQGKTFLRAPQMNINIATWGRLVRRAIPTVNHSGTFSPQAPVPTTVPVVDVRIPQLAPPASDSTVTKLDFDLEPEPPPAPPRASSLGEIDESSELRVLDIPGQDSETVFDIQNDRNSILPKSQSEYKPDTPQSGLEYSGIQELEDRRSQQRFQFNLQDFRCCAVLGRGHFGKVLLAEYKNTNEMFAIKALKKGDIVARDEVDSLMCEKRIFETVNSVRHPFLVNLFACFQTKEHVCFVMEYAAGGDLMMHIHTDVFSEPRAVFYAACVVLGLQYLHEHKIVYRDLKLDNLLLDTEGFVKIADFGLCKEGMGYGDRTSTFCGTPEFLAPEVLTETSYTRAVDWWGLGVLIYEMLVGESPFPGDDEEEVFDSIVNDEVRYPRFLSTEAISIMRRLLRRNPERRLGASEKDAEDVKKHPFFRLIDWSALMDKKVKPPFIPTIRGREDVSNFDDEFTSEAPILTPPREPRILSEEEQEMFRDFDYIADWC

[18] = target: Serine/threonine-protein kinase N2 (Homo sapiens) (UniProt Q16513); settings: at 10 µM
[19] = target: Tyrosine-protein kinase FRK (Homo sapiens) (UniProt P42685); settings: at 1 µM
Sequence of Tyrosine-protein kinase FRK (Homo sapiens) (P42685 whole entry): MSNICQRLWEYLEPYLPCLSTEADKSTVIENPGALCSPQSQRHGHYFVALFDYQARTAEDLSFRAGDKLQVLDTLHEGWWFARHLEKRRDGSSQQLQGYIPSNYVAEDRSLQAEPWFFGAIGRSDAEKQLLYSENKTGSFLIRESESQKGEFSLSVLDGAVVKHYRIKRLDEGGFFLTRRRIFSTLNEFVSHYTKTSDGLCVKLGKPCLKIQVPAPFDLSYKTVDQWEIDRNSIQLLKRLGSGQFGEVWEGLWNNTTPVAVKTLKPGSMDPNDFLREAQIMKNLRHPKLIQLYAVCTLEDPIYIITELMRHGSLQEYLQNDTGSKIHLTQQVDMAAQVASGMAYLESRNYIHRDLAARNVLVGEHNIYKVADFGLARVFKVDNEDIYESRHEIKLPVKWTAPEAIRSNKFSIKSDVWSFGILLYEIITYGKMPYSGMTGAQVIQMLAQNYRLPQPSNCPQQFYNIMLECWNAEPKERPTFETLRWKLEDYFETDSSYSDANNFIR

[20] = target: Tyrosine-protein kinase FRK (Homo sapiens) (UniProt P42685); settings: at 10 µM

Sequence of Protein kinase C theta type (Homo sapiens) (Q04759 whole entry, looked up): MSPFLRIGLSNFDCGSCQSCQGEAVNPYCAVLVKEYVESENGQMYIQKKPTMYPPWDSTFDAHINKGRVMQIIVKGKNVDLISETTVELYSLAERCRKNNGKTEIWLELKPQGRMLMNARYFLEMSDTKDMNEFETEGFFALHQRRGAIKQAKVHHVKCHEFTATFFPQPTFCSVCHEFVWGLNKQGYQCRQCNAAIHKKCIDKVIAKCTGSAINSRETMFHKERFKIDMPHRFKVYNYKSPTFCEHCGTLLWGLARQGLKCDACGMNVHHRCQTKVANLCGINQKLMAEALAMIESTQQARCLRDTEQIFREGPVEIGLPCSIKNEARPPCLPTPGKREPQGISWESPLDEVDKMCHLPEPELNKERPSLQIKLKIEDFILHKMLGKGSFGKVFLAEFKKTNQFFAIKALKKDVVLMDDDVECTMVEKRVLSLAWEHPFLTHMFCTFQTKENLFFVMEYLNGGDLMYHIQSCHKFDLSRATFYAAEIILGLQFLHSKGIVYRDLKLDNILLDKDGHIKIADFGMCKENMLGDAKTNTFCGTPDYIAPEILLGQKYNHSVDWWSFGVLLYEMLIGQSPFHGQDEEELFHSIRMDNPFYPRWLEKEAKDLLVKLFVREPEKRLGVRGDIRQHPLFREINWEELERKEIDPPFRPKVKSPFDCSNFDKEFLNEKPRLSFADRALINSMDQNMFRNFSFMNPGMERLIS
Sequence of Protein kinase C eta type (Homo sapiens) (P24723 whole entry): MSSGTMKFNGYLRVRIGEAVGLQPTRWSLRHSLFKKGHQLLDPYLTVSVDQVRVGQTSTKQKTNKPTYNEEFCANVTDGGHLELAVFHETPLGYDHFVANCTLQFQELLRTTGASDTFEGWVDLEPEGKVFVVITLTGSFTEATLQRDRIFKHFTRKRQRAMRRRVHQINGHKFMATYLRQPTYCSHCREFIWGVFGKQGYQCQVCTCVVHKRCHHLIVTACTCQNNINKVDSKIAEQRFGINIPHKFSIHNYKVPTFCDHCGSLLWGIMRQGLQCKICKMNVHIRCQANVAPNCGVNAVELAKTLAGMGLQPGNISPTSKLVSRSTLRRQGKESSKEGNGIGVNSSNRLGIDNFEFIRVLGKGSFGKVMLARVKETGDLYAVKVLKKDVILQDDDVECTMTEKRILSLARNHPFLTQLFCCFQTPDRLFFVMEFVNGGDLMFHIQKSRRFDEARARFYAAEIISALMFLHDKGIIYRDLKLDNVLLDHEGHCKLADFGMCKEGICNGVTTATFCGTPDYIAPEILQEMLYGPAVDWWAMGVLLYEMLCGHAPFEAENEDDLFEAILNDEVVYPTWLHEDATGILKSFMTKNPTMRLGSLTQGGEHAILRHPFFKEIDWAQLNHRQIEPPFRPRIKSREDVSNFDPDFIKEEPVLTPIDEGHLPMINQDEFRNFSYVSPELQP

Compound | residual activity [1] | residual activity [2] | residual activity [3] | residual activity [4] | residual activity [5] | residual activity [6] | residual activity [7] | residual activity [8] | residual activity [9] | residual activity [10] | residual activity [11] | residual activity [12] | residual activity [13] | residual activity [14] | residual activity [15] | residual activity [16] | residual activity [17] | residual activity [18] | residual activity [19] | residual activity [20]
CCOc1cc2ncnc(Nc3cccc(Br)c3)c2cc1OCC | 82% | 88% | 116% | 106% | 87% (inactive) | 95% | 101% | 54% | 104% | 113% | 108% | 91% | 95% | 66% | 79% | 82% | 93% | 79% | 40% | 5%
Cc1nc(-c2ccccc2)c(-c2ccncc2)o1 | 101% | 90% | 107% | 103% | 108% (inactive) | 103% | 113% | 80% | 103% | 94% | 93% | 80% | 115% | 90% | 110% | 115% | 99% | 76% | 1% | 2%
COc1ccc(CNc2nc(N(CCO)CCO)nc3c2ncn3C(C)C)cc1 | 83% | 83% | 4% | 5% | 112% (inactive) | 108% | 91% | 71% | 101% | 93% | 93% | 101% | 109% | 101% | 100% | 102% | 104% | 77% | 95% | 87%

From ChEMBL document CHEMBL2218924, “A broad activity screen in support of a chemogenomic map for kinase signalling research and drug discovery” (Biochem J, 2013)
